Screens from PubChem.
Compounds with a hit are over-represented: about 2.8% of the library has one in this group of screens.
MBNL1-CUG inh: inhibitors of human MBNL1 binding to CUG repeat RNA. Potency, µM (doses to about 57.5 µM), for inactives: top-dose activity change, negative = inhibition, hits mostly inhibitors. Q9NR56. 280,000 tested, 0.036% active. TR-FRET MBNL1-His/biotin-(CUG)12 binding, 665/545 ratio; active = well fitted inhibition curve with a large enough effect in the signal ratio, with a control signal flat, not every such curve was filed as active; inconclusive = small, poorly fitted or top-dose-only effect, or effect the other way, or a change in a side signal; inactive = no such curve, though single readings can be large or run the other way; the % refers to the signal ratio; note: potency is the fitted concentration of half-maximal effect; % is set by controls: 0 for no effect and ±100 for the full control effect
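Compound titration spanned 92 nM–58 uM against the MBNL1-His/biotin-(CUG)12 complex. After 60 min at room temperature with 5 nM streptavidin-XL665 and 0.055 ng/ul terbium anti-His, ratiometric 665/545 nm emission (Ex 340 nm) normalized to controls.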
CBFb-RUNX1 inh: blocks binding between human CBF-beta and RUNX1; Q01196+Q13951; AlphaScreen CBFb-His/RUNX1-biotin binding, biochemical; Potency, µM (doses to about 59.8 µM), for the others: at the highest dose activity, negative = inhibition, usual class: inhibitors; 230,000 tested, under 10 active; AID 1477; note: % of control where 0% means no effect
Target sequence (Q01196 whole entry, looked up): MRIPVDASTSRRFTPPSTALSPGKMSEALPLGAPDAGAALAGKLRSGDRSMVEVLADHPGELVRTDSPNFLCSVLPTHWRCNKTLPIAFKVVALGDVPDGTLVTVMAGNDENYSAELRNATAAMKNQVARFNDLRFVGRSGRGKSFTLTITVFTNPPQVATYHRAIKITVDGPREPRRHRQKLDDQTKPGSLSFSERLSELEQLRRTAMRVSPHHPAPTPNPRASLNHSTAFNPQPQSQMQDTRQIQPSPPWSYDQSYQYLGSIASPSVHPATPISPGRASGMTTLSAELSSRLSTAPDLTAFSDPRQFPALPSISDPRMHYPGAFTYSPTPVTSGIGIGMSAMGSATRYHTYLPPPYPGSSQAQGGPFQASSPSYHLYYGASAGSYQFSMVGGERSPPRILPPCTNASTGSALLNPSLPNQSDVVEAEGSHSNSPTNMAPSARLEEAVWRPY
Target sequence (Q13951 whole entry, looked up): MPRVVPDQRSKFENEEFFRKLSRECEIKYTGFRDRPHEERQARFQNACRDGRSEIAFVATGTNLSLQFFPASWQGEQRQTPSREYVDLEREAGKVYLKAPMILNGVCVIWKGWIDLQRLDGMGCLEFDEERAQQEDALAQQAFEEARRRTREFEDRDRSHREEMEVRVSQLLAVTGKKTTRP
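Interaction loss through any mechanism counts as activity. Pre-formed complex of His-CBF-beta and biotin-RUNX1 (30 nM apiece) is incubated with compound 15 min, then with 50 ng nickel and 50 ng streptavidin beads for 90 min before AlphaScreen detection.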
PTHR1 agonist: agonists of human PTHR1 parathyroid hormone receptor; Q03431; HEK293 GP2 PTHR1 cells, GloSensor cAMP luminescence, 1 h; Potency, µM (highest dose often 115 µM), inactives show top-dose activation, usual class: activators; 410,000 tested, 0.075% active; AID 743266; note: potency is the fitted concentration of half-maximal effect; nearly all actives have a fitted effect of over 55% in size
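HEK-293-derived GP2 cells expressing PTHR1 and a GloSensor cAMP reporter, 3,000/well, plated overnight, given luciferin plus IBMX (each 0.5 mM as added) for 1 h at 37 °C, then compound for 1 h at 37 °C. Luminescence was read after 15 min at room temperature.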
Integrin act MD: activates integrin-mediated alleviation for muscular dystrophy | alpha7betagal myoblasts, beta-gal FDG fluorescence, 48 h | Potency, µM (titrated, usually from 38.3 µM), inactives show at the top dose activation, hits mostly activators | 350,000 tested, 0.064% active;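 note: potency is the fitted concentration of half-maximal effect; 100% = response of the positive control SU9516; nearly all actives have a fitted effect of over 60% in size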
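Alpha7betagal+/- myoblasts (passage 13) were plated 16-24 hr, then exposed to compounds (1:260 dilution of DMSO stock) for 48 hours at 37C. After MPER lysis, β-galactosidase reporter activity was read as FDG fluorescence (ex 480/em 540) after 30 minutes.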
DRD3 antagonist: blocks the human D3 dopamine receptor | D3R cells, DiscoveRx beta-arrestin luminescence, antagonist mode; hits give low values | max response, negative = inhibition, % | 360,000 tested, 2.5% active; in the data active = max response below about -50%; inconclusive = no clear call, values can overlap the other calls; note: % is set by controls: 0 for no effect and ±100 for the full control effect
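Cells plated overnight at 1500 cells/well, then exposed to library compounds with dopamine controls for 90 minutes at 37 degrees C. DiscoveRx reagent added for 30–60 minutes at room temperature; luminescence read, quantitative HTS format.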
DRD3 agonist: agonists of human D3 dopamine receptor; P35462; D3R DiscoveRx beta-arrestin cells, luminescence, 90 min; max activation, %; 410,000 tested, 0.58% active; AID 652048; in the data active = max activation above about 30%; note: 0% is about no effect
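Agonist-mode cell screen: cells plated at 1500/well and incubated overnight at 37 °C, then exposed to library compounds for 90 min at 37 °C. Detection reagent was added for 30–60 min at room temperature, and luminescence was read.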
Active calls of the source: *; i = inactive; u = inconclusive; x = no result shown; [ ] = another dose, or the depositor's remark. Unless noted, calls come from the whole dose curve; as a rule, active = well fitted curve in the direction sought with a large enough effect; inconclusive = small, poorly fitted or top-dose-only effect, or another doubt; inactive = no such curve, though single readings can be large; an effect the other way counts as inactive or inconclusive.

SMILES	MBNL1-CUG inh	CBFb-RUNX1 inh	PTHR1 agonist	Integrin act MD	DRD3 antagonist	DRD3 agonist
CN(Cc1ccc2nsnc2c1)C(=O)C1CCC(=O)N(CCc2ccccc2)C1 (stereo not drawn)	x	x	-8.4%	21.4%	-15.0	0.9
CCC(C)c1ccc(OCCCCN2CCOCC2)cc1 (stereo not drawn)	4.3%	0.5%	-7.1%[57.5 µM]	-16.4%	-64.6*	-6.1
COc1ccc2nc(-c3ccccc3)nc(SCC(=O)NCC3CCCO3)c2c1 (stereo not drawn)	59.8%	x	-51.4%	-11.9%	0.4	32.5*
O=C(c1ccco1)N1CCN(Cc2nnc(-c3cccc(Cl)c3)o2)CC1	-4.1%	x	i	-22.3%	-6.7	36.9*
O=C(Nc1cc(S(=O)(=O)N2CCOCC2)ccc1N1CCCC1)c1ccc2c(c1)S(=O)(=O)c1ccccc1C2=O	u	-28.7%	i	-18.4%	1.3	4.3
CC1(c2nnnn2Cc2ccccc2)CCC(=O)N1CCOc1ccccc1 (stereo not drawn)	x	x	-21.6%	x	u	-10.8
Cc1ccc(-n2cccn2)c(CN2CCCC(C(=O)c3ccc4c(c3)OCO4)C2)c1 (stereo not drawn)	-5.9%	-2.1%	i	-7.1%	-63.0*	-31.7
COc1ccc(N2CCN(CC(O)COc3c(OC)cccc3OC)CC2)cc1 (stereo not drawn)	-6.0%	x	-6.0%	u	-27.7	-3.8
O=C(CN1CCCCC1)N1CCCc2ccccc21	0.8%	0.5%	-9.2%[57.5 µM]	-2.9%	-82.3*	-38.5
O=C(COc1ccc(-n2cnnn2)cc1)NC1CCCCC1	-5.2%	-5.0%	i	19.4%	-65.1*	-6.6
Cc1cc(C(=O)O)c2c(=O)n(C)c(=O)n(C)c2n1	x	x	i	x	x	3.1
N#Cc1c([N+](=O)[O-])cc([N+](=O)[O-])cc1S(=O)(=O)Cc1ccccc1	x	x	-29.1%	-56.9%	-102.3*	-13.6
CC(C)c1ccc(N2C(=NC(=O)C3CCCO3)SC3CS(=O)(=O)CC32)cc1 (stereo not drawn)	-2.7%	x	i	-25.6%	8.3	5.5
COc1cc2c(cc1CNC[C@H]1O[C@@H](n3cnc4c(N)ncnc43)[C@H](O)[C@@H]1O)OCO2	x	x	-21.5%	4.3%	7.0	38.9*
Nc1ccc(Cl)cc1Cl	x	4.3%[21.7 µM]	x	x	x	x
CCNC(=O)C(C)Oc1ccc(Cl)cc1Cl (stereo not drawn)	4.7%	4.0%	-2.0%	10.8%	6.8	-5.3
O=C(Nc1ccc(C(=O)N2CCCC2)cc1)c1cc(F)c(F)cc1Cl	x	x	-1.4%	5.3%	-4.7	4.4
CCc1cccc2sc(N3CCN(C(=O)c4ccc([N+](=O)[O-])o4)CC3)nc12	x	x	-34.8%	-14.1%	-16.1	-5.9
CCOC(=O)N1CCc2c(sc(NCc3ccc(N(CC)CC)cc3)c2C(=O)Nc2cc(OC)ccc2OC)C1	x	x	39.8µM*	x	x	8.0
CC1CCCN(S(=O)(=O)c2cc3c4c(c2)C(C)C(=O)N4CCC3)C1 (stereo not drawn)	1.5%	x	0.0%	10.3%	13.5	-0.6
O=C(Nc1cccc(Cl)c1)NC1CC2CCC(C1)N2Cc1ccco1 (stereo not drawn)	-6.7%	3.7%	-11.2%	2.1%	-66.7*	-1.7
O=C(CNC(=O)c1cccc(Br)c1)N/N=C/c1cc(Br)cc(Br)c1O	8.5%	-4.7%	i	0.0%	-71.3*	-29.8
Cn1ccc2c(-c3ccccc3F)cc3c(c21)C1CCC3C1 (stereo not drawn)	x	x	-13.5%	x	-54.3*	-4.8
C[C@@H](O)[C@H](N)C(=O)O	x	x	x	x	x	2.2
COc1ccc(OC)c(-c2csc(NC(=O)Cc3ccccc3OC)n2)c1	-2.4%	x	-31.5%	-14.6%	-62.6*	-23.1
SMILES	MBNL1-CUG inh	CBFb-RUNX1 inh	PTHR1 agonist	Integrin act MD	DRD3 antagonist	DRD3 agonist
CCOC(=O)c1c(C)[nH]c(C)c1S(=O)(=O)N1CCCC(C(=O)Nc2cccc(CC)c2)C1 (stereo not drawn)	x	x	i	x	x	7.8
c1ccc(Cn2c(-c3cncs3)nc3ccccc32)cc1	-3.6%	-4.7%	-29.1%[57.5 µM]	-2.3%	-4.0	-14.9
CCCc1nc2ccccc2n1CCOC	-13.6%	0.9%	i	0.0%	-7.9	-1.8
O=C(NC(=S)N(Cc1ccccc1)c1ccccn1)C1CC1	2.4%	1.3%	22.7%	27.1%	1.9	-3.8
COC(=O)c1ccc2c(=O)n(CCCCCC(=O)NCc3ccc(Cl)cc3)c(=O)[nH]c2c1	x	x	i	x	x	-13.8
O=C(NC1CC1)C1=C[C@@H](c2c[nH]c3ccccc23)C[C@@H](OCc2ccc(CO)cc2)O1	-4.0%	9.5%	16.8%	6.4%	-52.6*	-21.6
C/C(=C/c1oc2ccc(O)cc2c1[N+](=O)[O-])N(C)C	u	-3.0%	i	u	-13.4	-3.0
COc1ccc(N2CCN(c3ncnc4scc(-c5ccccc5)c34)CC2)cc1	4.5%	x	-13.0%	4.9%	66.9	31.0*
COCc1cc(=O)n2[nH]c(C)c(-c3ccc(Cl)cc3)c2n1	x	x	-20.5%	-35.6%	-60.5*	1.9
CN(CC(=O)Nc1ccc(F)cc1)C(=O)CCc1nc2ccccc2c(=O)[nH]1	x	x	18.2%	-35.3%	-54.3*	-16.5
CC1CCN(C(=O)CSc2nc3ccccc3[nH]2)CC1	1.0%	9.6%	-18.6%	10.3%	-53.4*	-38.2
c1coc(-c2nc(-c3ccco3)c(-c3ccco3)nc2-c2ccco2)c1	15.0%	x	-7.5%[57.5 µM]	35.7%	-26.5	-10.3
CCOC(=O)c1c(NC(=O)CC2Nc3cc(C)c(C)cc3NC2=O)sc(C)c1C (stereo not drawn)	3.9%	-6.2%	10.5%[57.5 µM]	9.1%	-56.6*	-6.4
CC(C)(CNCc1ccccc1)NS(=O)(=O)c1ccc(Cl)cc1	x	x	-4.7%	2.5%	-56.7*	-9.8
O=C(Nc1ccccc1N1CCCC1)C1CCN(C(=O)c2ccc(Cl)cc2)CC1	x	x	-24.3%	1.6%	15.4	-1.0
